# Results published in PubChem BioAssay AID1159580 (chemical genetic matrix, 2015).
# The campaign covered roughly 5,500 compounds. About 2,000 (36%) were called active. Inconclusive results (about 18%) are left out. The list shows a part of the results. A number with no mark means an inactive call. No stated cut-off is given here; in the data, active means normalized growth mostly below about 0.91 (no sharp cut-off); inconclusive means no clear call, values can overlap the other calls; inactive means mostly above about 0.92.
# Test: chemical genetic growth profiling, strain panel (AID 1159580);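 further: tested at 20 µM; growth read once vehicle control cultures reached saturation at 30 °C; 1 = growth at the plate median or of vehicle wells; lower values mean less growth of the strain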
# Details: S. cerevisiae deletion strains, growth OD
smiles,measurement,setting,value
CN(C)c1ccc(/C=C/c2ccc3ccccc3[n+]2C)cc1,normalized growth,"locus YAR019C, strain CDC15, hits give low values",0.966
same,normalized growth,"locus YBL105C, strain PKC1, hits give low values",0.961
same,normalized growth,"locus YBR135W, strain CKS1, hits give low values",0.974
same,normalized growth,"locus YBR136W, strain MEC1, hits give low values",0.956
same,normalized growth,"locus YBR160W, strain CDC28, hits give low values",0.959
same,normalized growth,"locus YDL017W, strain CDC7, hits give low values",0.969
same,normalized growth,"locus YDL028C, strain MPS1, hits give low values",0.976
same,normalized growth,"locus YDL101C, strain DUN1, hits give low values",0.988
same,normalized growth,"locus YDL108W, strain KIN28, hits give low values",0.965
same,normalized growth,"locus YDL132W, strain cdc53, hits give low values",0.975
same,normalized growth,"locus YDL214C, strain PRR2, hits give low values",0.817
same,normalized growth,"locus YDR052C, strain DBF4, hits give low values",0.954
same,normalized growth,"locus YDR054C, strain cdc34, hits give low values",0.965
same,normalized growth,"locus YDR226W, strain ADK1, hits give low values",0.961
same,normalized growth,"locus YDR477W, strain SNF1, hits give low values",0.83
same,normalized growth,"locus YER123W, strain YCK3, hits give low values",0.799
same,normalized growth,"locus YER133W, strain GLC7, hits give low values",0.801
same,normalized growth,"locus YFL009W, strain cdc4, hits give low values",0.976
same,normalized growth,"locus YFL029C, strain CAK1, hits give low values",0.978
same,normalized growth,"locus YFR003C, strain YPI1, hits give low values",0.959
same,normalized growth,"locus YFR019W, strain FAB1, hits give low values",0.87
same,normalized growth,"locus YFR028C, strain CDC14, hits give low values",0.967
same,normalized growth,"locus YGR040W, strain KSS1, hits give low values",0.798
same,normalized growth,"locus YGR052W, strain FMP48, hits give low values",0.745
same,normalized growth,"locus YGR092W, strain DBF2, hits give low values",0.775
same,normalized growth,"locus YHR030C, strain SLT2, hits give low values",0.532 (active)
same,normalized growth,"locus YHR079C, strain IRE1, hits give low values",0.49 (active)
same,normalized growth,"locus YHR082C, strain KSP1, hits give low values",0.806
same,normalized growth,"locus YHR205W, strain SCH9, hits give low values",0.64
same,normalized growth,"locus YIL147C, strain SLN1, hits give low values",0.959
same,normalized growth,"locus YJL095W, strain BCK1, hits give low values",0.666
same,normalized growth,"locus YJL128C, strain PBS2, hits give low values",0.943
same,normalized growth,"locus YJL157C, strain FAR1, hits give low values",0.733
same,normalized growth,"locus YJR016C, strain ILV3, hits give low values",0.983
same,normalized growth,"locus YJR066W, strain TOR1 (second series), hits give low values",0.928
same,normalized growth,"locus YJR066W, strain TOR1, hits give low values",0.607
same,normalized growth,"locus YKL048C, strain ELM1, hits give low values",0.899
same,normalized growth,"locus YKL067W, strain YNK1, hits give low values",0.798
same,normalized growth,"locus YKL101W, strain HSL1, hits give low values",0.815
same,normalized growth,"locus YKL193C, strain SDS22, hits give low values",0.982
same,normalized growth,"locus YKL203C, strain TOR2, hits give low values",0.823
same,normalized growth,"locus YLR113W, strain HOG1, hits give low values",0.677 (active)
same,normalized growth,"locus YLR133W, strain CKI1, hits give low values",0.816
same,normalized growth,"locus YLR403W, strain SFP1, hits give low values",0.672
same,normalized growth,"locus YML070W, strain DAK1, hits give low values",0.811
same,normalized growth,"locus YMR001C, strain CDC5, hits give low values",0.978
same,normalized growth,"locus YMR205C, strain PFK2 (second series), hits give low values",0.887
same,normalized growth,"locus YMR277W, strain FCP1, hits give low values",0.976
same,normalized growth,"locus YNL006W, strain LST8, hits give low values",0.979
same,normalized growth,"locus YNL020C, strain ARK1, hits give low values",0.61 (active)
same,normalized growth,"locus YNL161W, strain CBK1, hits give low values",0.977
same,normalized growth,"locus YNL183C, strain NPR1, hits give low values",0.782
same,normalized growth,"locus YNL207W, strain RIO2, hits give low values",0.962
same,normalized growth,"locus YNL222W, strain SSU72, hits give low values",0.968
same,normalized growth,"locus YNL307C, strain MCK1 (second series), hits give low values",0.589 (active)
same,normalized growth,"locus YOL078W, strain AVO1, hits give low values",0.984
same,normalized growth,"locus YOL136C, strain PFK27, hits give low values",0.786
same,normalized growth,"locus YOR061W, strain CKA2, hits give low values",0.69
same,normalized growth,"locus YOR119C, strain RIO1, hits give low values",0.833
same,normalized growth,"locus YOR231W, strain MKK1, hits give low values",0.548 (active)
same,normalized growth,"locus YOR329C, strain SCD5, hits give low values",0.965
same,normalized growth,"locus YPL031C, strain PHO85, hits give low values",0.807
same,normalized growth,"locus YPL153C, strain RAD53, hits give low values",0.833
same,normalized growth,"locus YPL204W, strain HRR25, hits give low values",0.726
same,normalized growth,"locus YPL209C, strain IPL1, hits give low values",0.966
same,normalized growth,"locus YPL256C, strain CLN2, hits give low values",0.626 (active)
same,normalized growth,"locus YPR025C, strain CCL1, hits give low values",0.969
same,normalized growth,"locus YPR106W, strain ISR1, hits give low values",0.977
same,normalized growth,"locus YPR111W, strain DBF20, hits give low values",0.96
same,normalized growth,"strain NNK1, hits give low values",0.97
same,normalized growth,"strain TSCII, hits give low values",0.966
